Screens (PubChem)
HTT ATP protect = Huntington cell model cytoprotection by ATP luminescence; 230,000 tested, 0.14% active; AID 1471; PC12 HTT-Q103 induced, cytoprotection, ATP luminescence, 40 h; Potency, µM (titrated, usually from 56.4 µM), for the others: cytoprotection (ATP increase), hits mostly activators; also: potency is read from the fitted curve at half-maximal effect; % of control where 0% means no effect; nearly all actives have a fitted effect of over 45% in size
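Rat PC12, Q103 Htt exon1-GFP fusion, ecdysone promoter; tebufenozide inducer 100 nM final; compound titration; qHTS, 1500 cells/well; ATPlite luminescent read.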
HPGD inh = inhibitors of human 15-hydroxyprostaglandin dehydrogenase (HPGD) | Potency, µM, without a hit: at the highest dose activity change, negative = inhibition, actives largely listed as inhibitors | P15428 | purified HPGD, NADH fluorescence kinetic, PGE2 substrate | 150,000 tested, 4.3% active; active = well fitted inhibition curve with a large enough effect, not every such curve was filed as active; inconclusive = small, poorly fitted or top-dose-only effect, or another doubt; inactive = no such curve, though single readings can be large or run the other way; also: potency is read from the fitted curve at half-maximal effect; % is scaled to controls: 0 for no effect and ±100 for the full control effect
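NADH formation kinetics: reaction with 30 uM PGE2 and 1 mM NAD+ (final), 20 nM enzyme, Tris-HCl pH 8 with Tween 20, after 15 min compound preincubation at room temperature. Fluorescence change, last versus first of five reads.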
HTT aggregate = inhibitors of mutant huntingtin aggregate formation in PC12 cells; PC12 HttQ103-GFP aggregates, Acumen cytometry, 40 h; Potency, µM (highest dose often 46.1 µM), for the others: at the highest dose activity change, negative = inhibition, usual class: inhibitors; 220,000 tested, 1.1% active; AID 1688; also: potency is read from the fitted curve at half-maximal effect; % is scaled to controls: 0 for no effect and ±100 for the full control effect; nearly all actives have a fitted effect of over 60% in size
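Read-out: GFP aggregate count by laser scanning cytometer (488 nm excitation, 500-530 nm emission, 1–25 µm objects >6 SD above background). Cells: PC12, inducible HTTex1-Q103-GFP, 100 nM tebufenozide; compounds titrated.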
ALDH1A1 inh = blocks purified human ALDH1A1 activity. Purified ALDH1A1, NADH fluorescence, propionaldehyde substrate. P00352. AID 1030. Potency, µM (top dose mostly 75.3 µM), for inactives: top-dose activity, negative = inhibition, actives largely listed as inhibitors. 220,000 tested, 7.3% active; active = well fitted inhibition curve with a large enough effect, not every such curve was filed as active; inconclusive = small, poorly fitted or top-dose-only effect, or another doubt; inactive = no such curve, though single readings can be large or run the other way;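 also: potency is read from the fitted curve at half-maximal effect; plate controls were no enzyme wells and a reference inhibitor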
Target sequence (P00352 whole entry, looked up): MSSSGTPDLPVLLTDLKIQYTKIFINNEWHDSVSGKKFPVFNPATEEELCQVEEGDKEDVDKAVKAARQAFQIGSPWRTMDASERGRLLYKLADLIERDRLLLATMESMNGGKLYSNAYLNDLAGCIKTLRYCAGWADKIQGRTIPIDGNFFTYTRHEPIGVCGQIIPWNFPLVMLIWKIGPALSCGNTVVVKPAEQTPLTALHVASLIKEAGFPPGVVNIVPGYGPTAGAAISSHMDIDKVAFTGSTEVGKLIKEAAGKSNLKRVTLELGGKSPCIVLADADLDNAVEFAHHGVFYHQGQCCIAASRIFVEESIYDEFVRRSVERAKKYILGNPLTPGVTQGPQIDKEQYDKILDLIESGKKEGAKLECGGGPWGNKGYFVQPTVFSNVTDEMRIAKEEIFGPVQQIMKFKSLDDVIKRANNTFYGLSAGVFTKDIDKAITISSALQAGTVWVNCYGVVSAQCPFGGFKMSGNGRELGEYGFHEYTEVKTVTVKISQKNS
IMPase cell inh = cell-permeable inhibitors of inositol monophosphatase (IMPase) | CHO-M1 cells, IP1 accumulation, HTRF TR-FRET ratio | inhibition (IP1 accumulation), % at 46.1 µM | 120,000 tested, under 10 active; active = well fitted curve in the direction sought with a large enough effect in the signal ratio, not every such curve was filed as active; inconclusive = small, poorly fitted or top-dose-only effect, or a change in a side signal; inactive = no such curve, though single readings can be large or run the other way; the % refers to the signal ratio;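 also: cells stimulated with carbachol in lithium chloride buffer; plate controls were DMSO basal wells for no effect and reference inhibitor wells for full effect; higher means more IMPase inhibition seen as more IP1 and lower FRET ratio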
Target sequence (P97697 whole entry, looked up): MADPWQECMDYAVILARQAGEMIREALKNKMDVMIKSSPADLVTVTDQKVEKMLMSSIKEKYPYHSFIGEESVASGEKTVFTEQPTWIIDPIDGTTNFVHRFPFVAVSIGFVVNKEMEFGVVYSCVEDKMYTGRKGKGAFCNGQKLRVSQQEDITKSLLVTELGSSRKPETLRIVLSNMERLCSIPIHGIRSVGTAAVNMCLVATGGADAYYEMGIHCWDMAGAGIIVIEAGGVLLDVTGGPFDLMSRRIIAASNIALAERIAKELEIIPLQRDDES
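CHO-M1, 2000 cells/well, cultured 16–30 h; cpd up to 46 uM; carbachol (50 uM solution, stimulation buffer w/ 50 mM LiCl, pH 7.4), 30 min 37C; IP-One TR-FRET, 10 min RT; Ex 320/Em 665, 620; Hill-fit AC50.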
IMPase Li inh = IMPase inhibition in cells with lithium potentiation; CHO-M1 cells, IP1 TR-FRET (IP-One), carbachol + lithium; Potency, µM (highest dose often 59.4 µM), for the others: top-dose activity, negative = IMPase inhibition, usual class: inhibitors; 210,000 tested, 0.35% active; AID 1457;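 also: IP1 builds up when IMPase is blocked and the TR-FRET signal falls; potency is read from the fitted curve at half-maximal effect; plate controls were basal vehicle for no effect and high inhibitor control for full effect; nearly all actives have a fitted effect of over 50% in size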
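IP1 accumulation measured by competitive TR-FRET in lysed CHO-M1 cells after 30 min compound exposure at 37C, with a small lithium addition to potentiate weak responses. Hill-equation AC50 from ratio and donor-channel data.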
The depositor's hits bear a star; ? = inconclusive; / = no result given; [ ] = dose if it differs, or a comment. A selection: hits, their analogues and other compounds. The true share with any hit is near 9.4%. Unless noted, calls follow the shape of the dose curve; as a rule, active = well fitted curve in the direction sought with a large enough effect; inconclusive = small, poorly fitted or top-dose-only effect, or another doubt; inactive = no such curve, though single readings can be large; an effect the other way counts as inactive or inconclusive.

SMILES	HTT ATP protect	HPGD inh	HTT aggregate	ALDH1A1 inh	IMPase cell inh	IMPase Li inh
CCOC(=O)C1=C(C)N(c2ccccc2)C(=O)/C1=C\c1ccc(O)c(OC)c1	-3.7%[10 µM]	/	31.4%[9.22 µM]	/	/	/
O=C(Nc1nnc(COc2ccc(Cl)cc2)s1)c1ccco1	4.4%[10 µM]	/	-8.9%[9.22 µM]	3.16µM*	/	-5.8%
CCCC(=O)NC(=S)Nc1sc2c(c1C(N)=O)CCC2	/	25.1µM*	-13.4%	8.91µM*	/	5.9%
CCOC(=O)c1c(N)sc2c1CCSC2	-22.3%	-21.7%	-5.2%[9.22 µM]	12.6µM*	-6.7	22.0%[38.3 µM]
O=C(Nc1cccc(F)c1)N1CCC2(CC1)CCN(C(=O)c1csnn1)CC2	-16.0%	-1.4%	/	5.0%	/	0.1%
CCCCOCC1CC(CC#CCN2CCCCC2)C(=O)O1 (centres undefined)	-7.3%[10 µM]	/	-8.0%[9.22 µM]	25.1µM*	/	15.3%
COc1ccc(-c2nnc(NC(=O)C(C)C)s2)c(OC)c1	-28.3%	?	-6.5%	?	?	12.6µM*
N#CC1=C(N)SC(N)=C(C#N)C1c1ccnc2ccccc12	-12.1%[0.074 µM]	15.8µM*	4.6%	?	-10.8	-28.2%[38.3 µM]
Oc1c(C(Nc2ccccn2)c2ccccn2)ccc2cccnc12 (centres undefined)	2.3%	-14.4%	2.82µM*	2.7%	4.8	3.3%[38.3 µM]
C=CCN1C(=O)C(Cc2ccc(OC)cc2)S/C1=N/N=C/c1ccco1 (centres undefined)	5.4%[10 µM]	-24.9%	21.6%	7.08µM*	10.2	19.7%
COc1ccc(OC)c(S(=O)(=O)N2CCC(C(=O)NCCc3ccccc3)CC2)c1	-20.7%	-20.4%	6.1%	5.01µM*	4.6	10.2%[38.3 µM]
Cc1cc(C)c(COc2ccc(/C=N/n3c(C)n[nH]c3=S)cc2)c(C)c1	25.6%[10 µM]	10µM*	12.3%	?	/	7.6%
CCOc1ccc(NC(=O)C2CC(=O)OC2c2ccccc2)cc1 (centres undefined)	-30.3%	/	20.3%[9.22 µM]	25.1µM*	/	-1.8%
CC(=O)CC(C)(C)S(=O)(=O)c1ccc(Oc2ccc(S(=O)(=O)C(C)(C)CC(C)=O)cc2)cc1	-4.4%[10 µM]	-0.3%	-12.1%	8.91µM*	?	21.3%
CC(=O)OCC(OC(C)=O)C(OC(C)=O)C(OC(C)=O)C(OC(C)=O)C(COC(C)=O)OC(C)=O (centres undefined)	-34.3%	-9.4%	/	10.6%	/	-3.7%
CCOC(=O)C1=C(C)Nc2nnnn2C1c1ccc(OC)c(Br)c1 (centres undefined)	-9.0%[10 µM]	-21.3%	21.0%	-7.1%	-1.6	-0.4%
COC(=O)CCCCC(=O)OC	-4.0%	-1.3%	/	-6.0%	/	-9.9%
N#Cc1c(NC(=O)Cn2nc(C(F)(F)F)c3c2CCCC3)sc2c1CCC2	1.9%	8.91µM*	-2.1%	7.94µM*	0.3	-4.6%[38.3 µM]
CCCCSc1nnc2c(n1)OC(c1ccc(C)s1)Nc1ccccc1-2 (centres undefined)	/	/	/	/	-8.4	/
O=C(COc1cccc(Br)c1)N/N=C1\CCSC1	-8.4%[10 µM]	/	0.3%	4.47µM*	/	13.8%
Cc1cc(C)nc(SCCc2ccncc2)n1	-4.3%[10 µM]	-21.4%	-23.1%	25.1µM*	8.2	18.1%[38.3 µM]
Cc1nc(C)n(CC(O)COc2ccc3cc(Br)ccc3c2)n1 (centres undefined)	-18.0%	-19.6%	12.6µM*	13.7%	-9.3	-27.4%[38.3 µM]
FC(F)(F)c1cc(CN2CC3(CCNCC3)C2)cc(C(F)(F)F)c1	-44.5%	-9.1%	/	-0.6%	/	-8.6%
COCCN1C(=O)C(=O)/C(=C(/O)c2ccc(OCC(C)C)cc2)C1c1cccnc1 (centres undefined)	2.7%[0.074 µM]	/	/	/	/	/
O=C(O)CCN1CCOCC1	-9.3%	-5.8%	6.8%	8.6%	-4.7	-7.9%[38.3 µM]
SMILES	HTT ATP protect	HPGD inh	HTT aggregate	ALDH1A1 inh	IMPase cell inh	IMPase Li inh
Clc1ccc(OCc2nc(-c3ccncc3)no2)c(Br)c1	3.5%[10 µM]	17.8µM*	-0.9%	-4.7%	?	12.2%
O=C(O)c1ccc2c(c1)C(=O)N(CCC1=CCCCC1)C2=O	-17.8%	-17.5%	0.2%	-9.7%	6.9	6.8%[38.3 µM]
CCCCC(=O)Nc1nc(C)c(-c2csc(Nc3ccccc3OC)n2)s1	-42.6%	-18.2%	?	?	7.8	13.8%[38.3 µM]
CCN(CC)C(=O)CSc1nc2c(sc(=S)n2CC)c(=O)n1-c1ccccc1	-14.3%[10 µM]	-3.5%	-13.6%	?	10.2	-9.9%[38.3 µM]
C/C(CCN1CCCCc2nc(C)c(C)cc21)=N\O[C@@H](C)c1cc(-c2c(C)cc(C)cc2C)no1	-1.5%[10 µM]	/	/	2.4%[13.5 µM]	/	/
CCc1cc(=O)oc2cc(C)cc(O)c12	3.8%	28.2µM*	?	4.47µM*	?	3.16µM*
CC(Oc1ccc(Cl)cc1Cl)C(=O)NC(=S)N1CCc2ccccc21 (centres undefined)	15.1%[10 µM]	-21.6%	10.5%	17.8µM*	8.9	?
CC(C)c1ccc(OCc2nc(-c3ccccn3)no2)c(Br)c1	-59.4%	?	-16.5%	-8.7%	2.7	9.4%[38.3 µM]
CCOc1ccc(NC(=O)CC2SC(=O)N(c3ccccc3)C2=O)cc1 (centres undefined)	2.3%[10 µM]	/	10.6%[9.22 µM]	7.94µM*	/	0.8%
Cc1ccc(NC(=O)c2ccccc2NS(=O)(=O)c2ccc(F)cc2)cc1S(=O)(=O)N1CCCCC1	-36.9%[10 µM]	?	2.51µM*	?	/	11.2%
CCNC(=S)N1CCN(Cc2ccccc2)CC1	-41.7%	/	12.0%	15.8µM*	/	-0.4%
CCCn1c(C)nc2c(NCCN(C(C)C)C(C)C)nc(C)nc21	8.7%	0.2%	/	2.6%	/	12.5%
Cc1ccc(Nc2nnc(-c3ccc(C)c(S(=O)(=O)N4CCN(C)CC4)c3)c3ccccc23)c(C)c1	/	/	/	/	-4.5	/
CCc1cccc(CC)c1NC(=O)CSc1nc2ccc(N3C(=O)C4C(C3=O)[C@H]3C=C[C@@H]4C3)cc2s1 (some centres undefined)	-5.7%[10 µM]	20µM*	-7.4%	17.8µM*	2.3	-1.0%
COc1ccc(NC(=O)N/C=C/c2ccc(Cl)cc2)cc1	11.9%	/	-5.8%[9.22 µM]	?	/	12.1%
CCc1c(C)nc(SCC(=O)Nc2cccc(Br)c2)[nH]c1=O	-0.2%	3.55µM*	-1.6%	-3.6%	11.1	3.5%[38.3 µM]
CCOC(=O)c1c(NC(=O)CN2CCN(c3ccc(Cl)cc3)CC2)sc(C)c1C	-28.4%	-20.9%	9.1%	?	-2.5	7.5%[38.3 µM]
CC(C)C[C@H](NC(=O)OC(C)(C)C)c1n[nH]c(=S)n1N	2.8%[0.074 µM]	-14.9%	0.7%	-3.8%	/	13.3%
O=C(O)CNS(=O)(=O)c1c(Cl)cccc1Cl	12.3%[10 µM]	/	0.3%[9.22 µM]	-2.0%	/	/
CC1CC[C@@]2(C(=O)O)CCC3(C)C(=CCC4[C@]5(C)CC(O)C(O)[C@](C)(CO)C5C(O)C[C@@]43C)C2C1C (some centres undefined)	6.5%	-11.2%	/	-0.2%	/	22.2%
COc1ccc(N(C(=O)c2cccc(C)c2)S(=O)(=O)c2ccc(C)cc2)cc1	/	/	/	/	1.7	/
